In PubChem BioAssay AID602250 (The Scripps Research Institute Molecular Screening Center, 2012) one finds inhibition data, which are given here for 61 molecules.

The campaign covered roughly 360,000 compounds. About 2,200 (0.61%) were called active. The sample holds actives, similar compounds and a random draw of the others, so the mix is not that of the screen. Unmarked numbers belong to inactive results.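 How the source made its calls: active means inhibition above a per-plate cutoff, the plate's mean sample inhibition plus 3 SD (cut at about 24% in these data); inactive means the rest.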

The assay is described as follows: nonselective inhibitors of ATP calcium response in CHO-K1, primary screen, counter-screen for M1 antagonist project, cell-based, Fluo-8 calcium fluorescence, full deck, 1536-well (AID 602250).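 Further: 0% = DMSO plus EC80 ATP and 100% = DMSO alone without ATP.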 The conditions noted are these: CHO-K1 parental, ATP-induced calcium, Fluo-8 fluorescence; at 3 µM; stronger effect = higher value. In general terms: Counterscreens check selectivity or assay interference.
Turning to `Cc1cc(S(=O)(=O)NCC(C)C)ccc1OCC(=O)NC1CC1`, the inhibition (as a rule, the change of the read-out against control, counted positive when it falls) was 7.62%.

As for `CCNC(=S)NCC`, the inhibition was -17.7%.

In the case of `COCCNC(=O)/C(C#N)=C/c1cccc(OCc2ccccc2)c1`, the inhibition was -9.6%.

Turning to `CCOc1ccccc1NC(=S)NC(=O)CCc1ccccc1`, the inhibition is -6.79%.

As to `CC(NC(=S)Nc1ccc(S(N)(=O)=O)cc1)c1ccc2c(c1)OCO2` (stereo unspecified), the inhibition is 9.71%.

Regarding `Cc1cc(NC(=O)Nc2c[nH]c(=O)[nH]c2=O)ccc1Br`, the inhibition is -4.71%.

`Cc1ccc(C2=C/C(=C\c3cccnc3)C(=O)O2)cc1`: the inhibition was 6.03%.

Regarding `COc1cc(CNc2ncn[nH]2)ccc1OCc1ccccc1C`, the inhibition was -1.69%.

Consider `N#CCCN(C(=O)Nc1ccc(Cl)c(Cl)c1)C1CCCCC1`, for which the inhibition is 5.09%.

In the case of `O=S(=O)(Nc1ccccc1Br)c1cccs1`, the inhibition is -11%.

Consider `O=C(Nc1ccc(Cl)cc1)c1csc([C@@H]2O[C@H](CO)[C@H](O)[C@H](O)[C@H]2O)n1`, for which the inhibition was -8.36%.

Consider `Cc1ccc(Nc2nc(CSc3nnnn3-c3ccccc3)cc(=O)[nH]2)cc1`, for which the inhibition is 2%.

For `O=C(Cc1cccs1)Nc1ccc([N+](=O)[O-])cc1`, the inhibition is 23.9% (active).

As for `CCN(CC)CC(=O)Nc1sc2c(c1C(=O)c1ccccc1C)CCC2`, the inhibition is 3.09%.

For `Fc1ccccc1CCNc1nnnn1-c1ccccc1`, the inhibition was -1.72%.

With `NS(=O)(=O)c1ccc(NC(=O)COC(=O)CCc2c[nH]c3ccccc23)cc1`, the inhibition is 0.38%.

In the case of `COc1cc(Cl)ccc1OCc1cc(C(=O)N2CC[C@@H]3CCCC[C@H]3C2)no1`, the inhibition was 30.9% (active).

Take `CCSc1ncnc2c(C#N)c3n(c12)CCCCC3`: the inhibition was 40.4% (active).

Consider `Cc1ccc(NC(=O)[C@H](Cc2ccccc2)NC(=O)C2CCNCC2)cc1`, for which the inhibition was -21.4%.

Take `O=C(Cn1nc(C(F)(F)F)c2c1CCC2)NCc1ccc(F)cc1`: the inhibition was 25% (active).

In the case of `COc1cc(OC)cc(C(=O)NC(=S)N2CCN(c3ccc(C(F)(F)F)cc3[N+](=O)[O-])CC2)c1`, the inhibition was 5.86%.

Consider `CCC(=O)N1CCc2cc(S(=O)(=O)CCC(=O)N3CCN(c4ccccc4F)CC3)ccc21`, for which the inhibition is -5.31%.

On to `CN(Cc1nc(-c2cnccn2)no1)Cc1n[nH]c2c1CCCCC2`, for which the inhibition was -7.73%.

As for `O=C(NCCCN1CCOCC1)c1cc(-c2ccc(Cl)cc2)on1`, the inhibition is -8.77%.

On to `CC(C)N1CCc2c(sc(NC(=O)Cc3ccccc3)c2C#N)C1`, for which the inhibition was 24.7% (active).

As for `CSc1nccc(NC(=O)c2ccc(C(C)(C)C)cc2)n1`, the inhibition is 24.6% (active).

Regarding `O=C(Nc1ccccc1C(=O)NCC1CCCO1)c1ccccc1F` (stereo unspecified), the inhibition was -7.11%.

In the case of `Cc1ccc([C@H]2N[C@]3(CCCN(CC4CCCCC4)C3=O)[C@H]3C(=O)N(Cc4ccccc4)C(=O)[C@@H]23)cc1`, the inhibition was -0.53%.

`COc1ccc(F)cc1C(=O)C1CCCN(C(=O)CCc2ccccn2)C1` (stereo unspecified): the inhibition is 4.6%.

On to `CCC(=O)Nc1ccccc1C(=O)N1CCN(Cc2ccccc2)CC1`, for which the inhibition was 19.3%.

On to `CCCC(C)c1nnc(NC(=O)C2CC(=O)N(c3ccc(OCC)cc3)C2)s1` (stereo unspecified), for which the inhibition is -4.36%.

For the molecule `COC(=O)Cc1ccc(NC(=S)NCc2ccco2)cc1`, the inhibition was 2.26%.

For the molecule `O=C1NC[C@@H](Cc2ccc(O)cc2)N(CCc2cccc(F)c2)C1=O`, the inhibition is -5%.

For the molecule `CC(=O)c1ccccc1NC(=O)CC1(CC(=O)O)CCCCC1`, the inhibition is -2.82%.

With `Cc1ccc(-n2nc3c(=O)n(C(C)C(=O)NCc4ccc5c(c4)OCO5)nc(C)c3c2C)cc1` (stereo unspecified), the inhibition was -17.4%.

Consider `Cc1cc2oc(=O)cc(CN(C)Cc3ccccc3)c2cc1Cl`, for which the inhibition is 6.2%.

As for `Cn1c(SCC(=O)NC2CCCCC2)nnc1-c1cc2ccccc2o1`, the inhibition is -5.47%.

As to `O=C(Nc1ccc(OCCO)cc1)c1csc([C@H]2C[C@H](O)[C@@H](CO)O2)n1`, the inhibition is 25.4% (active).

`CCc1c(SCCC(=O)O)nc2ccccc2c1C`: the inhibition is -13.8%.

For the molecule `Cn1nccc1C(=O)NC1CCCc2c1cnn2-c1ccccc1F` (stereo unspecified), the inhibition was 26.9% (active).

As to `Cc1ccc(C)c(NC(=O)C2Cc3ccccc3CN2C(=O)OCc2ccccc2)c1` (stereo unspecified), the inhibition was -8.92%.

Regarding `Cc1cc(C)n2c(Nc3c(C)cccc3C)c(CCc3ccccc3)nc2n1`, the inhibition is 2.51%.

Regarding `Cc1cccn2c(=O)c3cc(C#N)c(=NC(=O)c4cccnc4)n(CC4CCCO4)c3nc12` (stereo unspecified), the inhibition is 20.6%.

For `CCC(Cc1ccccc1)NC(=O)C1CCCCC1` (stereo unspecified), the inhibition is 27.9% (active).

Turning to `O=C1NC(Cc2ccccc2)c2nc3ccc(Br)cc3c(=O)n2-c2cc3ccccc3cc21` (stereo unspecified), the inhibition is 12.3%.

On to `N#CC1(Nc2ccc3c4c(cccc24)CC3)CCCCC1`, for which the inhibition is 35.7% (active).

Regarding `Nc1nonc1-c1nc2ccccc2n1Cc1ccc(F)cc1`, the inhibition is 24.1% (active).

With `O=C(Cc1ccc(Cl)cc1)NC(=S)Nc1ccccc1O`, the inhibition was 31.4% (active).

On to `CCc1ccccc1NC(=O)CN1CCN(C(=O)c2cc(C3CC3)nn2-c2ccccc2)CC1`, for which the inhibition is -11.2%.

Take `Cn1cncc1COC(=O)c1ccc(Cl)cc1`: the inhibition is 9.06%.

Regarding `Cc1csc(NC(=O)C2CCCN2C(=O)OCC(C)C)n1` (stereo unspecified), the inhibition is 17%.

With `Cc1ccc(OCc2cc(C(=O)N(C)CCn3ccnc3C)no2)cc1C`, the inhibition is -1.34%.

For the molecule `COc1cc(C(=S)NCc2ccccc2)cc(Br)c1O`, the inhibition was -5.75%.

For `Cc1ccc2nc(NC(=O)CSc3nc(=O)n(CCCN(C)C)c4c3CCC4)sc2c1`, the inhibition is -19.7%.

As to `Cc1cc(=O)n2nc(N3CCCC(C(=O)NCc4ccc(Cl)cc4)C3)sc2n1` (stereo unspecified), the inhibition was -0.44%.

Regarding `O=C1NNC(c2ccccc2)=N/C1=C\c1ccc(Cl)cc1`, the inhibition was 3.07%.

`COc1ccc(CCNc2nc3ccc(C)cc3n3cnnc23)cc1OC`: the inhibition is -5.44%.

`CCOC(=O)c1cnc(SCC(=O)Nc2cccc(OC)c2)nc1N`: the inhibition is 11.2%.

`Cc1cc(OC(C)C(=O)Nc2ccc(S(=O)(=O)Nc3onc(C)c3C)cc2)cc(C)c1Cl` (stereo unspecified): the inhibition was 8.91%.

In the case of `COc1ccc(OC)c(Nc2nc3ccccc3n3cnnc23)c1`, the inhibition was -12.2%.

For the molecule `O=C(COc1ncnc2c(Cl)cc(Cl)cc12)N1CCN(S(=O)(=O)c2ccccc2)CC1`, the inhibition was -14%.
